# PubChem BioAssay (NCATS)
# Results filed as inconclusive are left out. Unmarked numbers belong to inactive results. The source made the active and inactive calls. Calls follow the shape of the dose curve; as a rule, active = well fitted curve in the direction sought with a large enough effect; inconclusive = small, poorly fitted or top-dose-only effect, or another doubt; inactive = no such curve, though single readings can be large; an effect the other way counts as inactive or inconclusive.
# How the values were obtained:
# [1] = biological target: Retinaldehyde dehydrogenase 3 (Homo sapiens) (UniProt P47895); assay: qHTS for Inhibitors of the Aldehyde Dehydrogenase Family (ALDH1A3) Confirmatory screens (AID 2061311); also: potency is read from the fitted curve at half-maximal effect; nearly all actives have a fitted effect of over 60% in size
# [2] = biological target: Retinal dehydrogenase 2 (Homo sapiens) (UniProt O94788); assay: qHTS for Inhibitors of the Aldehyde Dehydrogenase Family (ALDH1A2) Confirmation screens (AID 2061314); also: nearly all actives have a fitted effect of over 65% in size; also: potency is read from the fitted curve at half-maximal effect
# [3] = biological target: Retinaldehyde dehydrogenase 3 (Homo sapiens) (UniProt P47895); assay: qHTS for Inhibitors of the Aldehyde Dehydrogenase Family (ALDH1A3) Primary screen (AID 2061315);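 also: plate controls were DMSO vehicle for no effect and reference inhibitor for full effect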
# [4] = biological target: Aldehyde dehydrogenase 1A1 (Homo sapiens) (UniProt P00352); assay: qHTS for Inhibitors of the Aldehyde Dehydrogenase Family (ALDH1A1) Confirmatory screens (AID 2061316); also: nearly all actives have a fitted effect of over 65% in size; also: potency is read from the fitted curve at half-maximal effect
# [5] = biological target: Retinaldehyde dehydrogenase 3 (Homo sapiens) (UniProt P47895); assay: qHTS for Inhibitors of the Aldehyde Dehydrogenase Family (ALDH1A3) Validation screen (AID 2061312); also: % is scaled to controls: 0 for no effect and ±100 for the full control effect; nearly all actives have a fitted effect of over 45% in size
# [6] = BET inhibitor-based combinations targeting novel dependencies in MECOM-rearranged (r) AML: SET-2 cell line (AID 2202231); conditions: SET-2 AML cells viability, CellTiter-Glo luminescence, 48 h; viability: stronger effect = lower value, concentration not given here; also: nearly all actives have a fitted effect of over 35% in size; also: potency is read from the fitted curve at half-maximal effect;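 as to viability: plate controls were DMSO treated cells for no effect and wells without cells for full effect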
# Outline: (§1)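 Readout: CellTiter-Glo luminescence. Exposure: 48 h, 11 concentrations, 500 cells/well. Metric: AUC and within-line Z-AUC after DMSO/empty-well normalization.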
# [7] = BET inhibitor-based combinations targeting novel dependencies in MECOM-rearranged (r) AML: OCI-AML3 cell line (AID 2202232); conditions: Potency: OCI-AML3 viability; also: nearly all actives have a fitted effect of over 35% in size; also: potency is read from the fitted curve at half-maximal effect
# Outline: as §1
# [8] = BET inhibitor-based combinations targeting novel dependencies in MECOM-rearranged (r) AML: MV-4-11 cell line (AID 2202233); also: nearly all actives have a fitted effect of over 45% in size; also: potency is read from the fitted curve at half-maximal effect
# Outline: (§2)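 Seeding density was 500 cells/well, and drug exposure lasted 48 hr under standard culture conditions. Read-out used CellTiter-Glo reagent with a 15 min room-temperature incubation before luminescence measurement; AUC and Z-AUC summarize the normalized responses.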
# [9] = BET inhibitor-based combinations targeting novel dependencies in MECOM-rearranged (r) AML: HNT-34 cell line (AID 2202234); also: nearly all actives have a fitted effect of over 35% in size; also: potency is read from the fitted curve at half-maximal effect
# Outline: as §2
# [10] = BET inhibitor-based combinations targeting novel dependencies in MECOM-rearranged (r) AML: UCSD-AML1 cell line (AID 2202235); also: nearly all actives have a fitted effect of over 40% in size; also: potency is read from the fitted curve at half-maximal effect
# Outline: as §2
# [11] = BET inhibitor-based combinations targeting novel dependencies in MECOM-rearranged (r) AML: AML-191 cell line (AID 2202236; also: nearly all actives have a fitted effect of over 35% in size; also: potency is read from the fitted curve at half-maximal effect)
# Outline: as §1
# [12] = BET inhibitor-based combinations targeting novel dependencies in MECOM-rearranged (r) AML: AML-194 cell line (AID 2202237; also: nearly all actives have a fitted effect of over 40% in size; also: potency is read from the fitted curve at half-maximal effect)
# Outline: as §1
compound,measurement,setting,value
Cc1cc(C)nc(NC(=S)N2CCN(c3ccc4nccn4c3)CC2)c1,Potency,[1],10.1 µM (active)
same,Potency,[2],14.2 µM (active)
same,Potency,[3],inactive
same,Potency,[4],7.12 µM (active)
Cc1ccc(S(=O)(=O)Nc2cc(S(=O)(=O)c3ccc(C)cc3)c(O)c3cccnc23)cc1,Potency,[1],1.13 µM (active)
same,Potency,[2],2.01 µM (active)
same,Potency,[4],1.42 µM (active)
COc1ccc(-c2ccc(C)cc2)cc1CC(=O)N(C)C(C)c1ccco1 (stereo not drawn),Potency,[1],2.01 µM (active)
same,Potency,[2],6.31 µM (active)
same,Potency,[4],11.3 µM (active)
CN(Cc1ccco1)Cc1ccc(O)c2ncccc12,Potency,[1],11.3 µM (active)
same,Potency,[2],2.52 µM (active)
same,Potency,[3],inactive
COc1cc(/C=C(\C#N)C(=O)Nc2ccc(C(=O)O)cc2)ccc1OC(=O)c1cccc(F)c1,Potency,[1],15.8 µM (active)
same,Potency,[2],inactive
same,Potency,[4],inactive
COc1ccc(C(=O)c2ccc(-c3no[n+]([O-])c3C#N)cc2)cc1,Potency,[1],2.51 µM (active)
same,Potency,[2],12.6 µM (active)
same,Potency,[3],inactive
same,Potency,[4],5.65 µM (active)
O=C1CCCC2=C1C(c1cccnc1Br)N=C(Nc1nc3ccccc3o1)N2 (stereo not drawn),Potency,[1],20.1 µM (active)
same,Potency,[3],inactive
same,Potency,[4],11.3 µM (active)
CC(=O)Nc1ccc(OCc2cccc(-c3nc4ccccc4c(=O)n3Cc3ccco3)c2)cc1,Potency,[1],15.8 µM (active)
same,Potency,[2],7.98 µM (active)
same,Potency,[3],inactive
same,Potency,[4],2.83 µM (active)
C=CC(=O)N1CCC[C@@H](n2nc(-c3cccc(C(=O)Nc4ccc(C(C)C)c(C)c4)c3)c3c(N)ncnc32)C1,Potency,[5],inactive
C=CC(N)CCC(=O)O (stereo not drawn),Potency,[5],inactive
COc1ccccc1C(=O)Nc1ccc(-c2cc(C(F)(F)F)nn2-c2ccccc2)cc1,Potency,[2],inactive
CNC(=O)c1cc(C2CC2)nc2onc(C3CCCN3C(=O)c3cccc(Cl)c3)c12 (stereo not drawn),Potency,[2],inactive
O=C(NCC(=O)N1CCOCC1)c1ccc(-c2cccc(C(F)(F)F)c2)cc1,Potency,[2],inactive
Fc1cc(F)cc(Cc2nc3nccc(-c4cccnc4)n3n2)c1,Potency,[2],inactive
CCc1noc(-c2nc(Cc3cccc(F)c3)no2)n1,Potency,[2],inactive
CCOc1ccc(-c2cc(C(=O)NC(C)c3ccccc3)c3ccccc3n2)cc1 (stereo not drawn),Potency,[2],inactive
COc1cccc(-c2nnc(-c3ccccc3NC(=O)c3cccc(C(F)(F)F)c3)o2)c1,Potency,[2],inactive
CC[C@H]1CN(C(=O)Nc2cccc(C(F)(F)F)c2)CC[C@H]1CC(=O)N(C)CCC#N,Potency,[2],inactive
COc1ccc(C(=O)Nc2ccc(-c3cc(C(F)(F)F)nn3-c3ccccc3)cc2)cc1OC,Potency,[2],inactive
CC(C)CN1C(=O)CO[C@H](c2ccc(NS(=O)(=O)c3cccc(F)c3)cc2)[C@H]1CO,Potency,[2],inactive
CC(C)Oc1ccc(CNC(=O)C2CCCCN2S(=O)(=O)c2ccc(F)cc2)cc1 (stereo not drawn),Potency,[2],inactive
Cc1ccc(-n2c(-c3cccc(C)c3)nc3c(cnn3-c3ccccc3)c2=O)cc1,Potency,[2],inactive
COCCNC(=O)CCSc1nc(-c2ccc(OC)cc2)cc(C(F)(F)F)n1,Potency,[2],inactive
CCOc1ccc(S(=O)(=O)N2CCN(c3ccccc3)CC2)cc1C(N)=O,Potency,[2],inactive
CCOc1ccc(C(=O)N(Cc2ccc(C(C)C)cc2)Cc2ccco2)cc1,Potency,[2],inactive
CCN(C(=O)c1sc2nc3n(c(=O)c2c1C)CCCCC3)c1ccccc1F,Potency,[2],inactive
CC(C)OCCCn1c(SCc2ccccc2Cl)nc2c(sc3ccccc32)c1=O,Potency,[2],inactive
NS(=O)(=O)c1ccc(-n2nc(-c3ccncc3)nc2C2CCOC2)cc1 (stereo not drawn),Potency,[2],inactive
Cc1ccc(S(=O)(=O)NC[C@H]2O[C@@H](CC(=O)NCCN3CCOCC3)[C@H](O)[C@@H]2O)cc1,Potency,[2],inactive
COCCNC(=O)CNC(=O)c1ccc(-c2cccc(C(F)(F)F)c2)cc1,Potency,[2],inactive
COCCn1cnnc1CN(C)C(=O)c1ccc2nc(C)cn2c1,Potency,[2],inactive
Cn1cnc(S(=O)(=O)N2CCC(C(=O)Nc3ccc(OC(F)(F)F)cc3)CC2)c1,Potency,[2],inactive
Cn1nc(C(=O)N2CCOCCNC(=O)CC2)c2ccccc21,Potency,[2],inactive
CCc1nn2c(=O)c(S(=O)(=O)Nc3ccc(Br)cc3F)c(C)nc2s1,Potency,[2],inactive
CCOc1ccc(C(=O)Nc2ccc(S(=O)(=O)N3CCCCC3c3cccnc3)cc2)cc1 (stereo not drawn),Potency,[2],inactive
CN(C)C(=O)CN1C(=O)CO[C@H](c2ccc(NS(=O)(=O)c3cccc(F)c3)cc2)[C@H]1CO,Potency,[2],inactive
Cc1cccc(NC(=O)CSc2nc3ccccc3nc2N2CCOCC2)c1C,Potency,[2],inactive
CNC(=O)[C@H]1C[C@H](Oc2cccnc2)CN1C(=O)Cc1ccccc1,Potency,[2],inactive
COCC1CN(Cc2ccc(C(F)(F)F)cc2)CC12CCNCC2 (stereo not drawn),Potency,[2],inactive
O=C(Nc1ccc(O)cc1)c1cccc(S(=O)(=O)N2CCOCC2)c1,Potency,[2],inactive
CC(C)NS(=O)(=O)c1ccc(OCC(=O)N2CCN(c3cccc(Cl)c3)CC2)cc1,Potency,[2],inactive
COc1cccc(-c2ccc(C(=O)N3CCC(N[S+](=O)([O-])CCC(F)(F)F)CC3)cc2)c1,Potency,[2],inactive
COc1ccc(CN2CC(O)CN([S+](=O)([O-])c3ccc(F)cc3)CC2=O)cc1 (stereo not drawn),Potency,[2],inactive
CCOCc1cc(CN2CCN(c3cccc(C(F)(F)F)c3)CC2)c(O)c2ncccc12,Potency,[2],inactive
COc1ccc(N2CCN(C(=O)c3cc(NS(=O)(=O)c4ccc(F)cc4)ccn3)CC2)cc1,Potency,[2],inactive
COC(=O)CSc1ccc2nnc(CCNS(=O)(=O)c3ccccc3)n2n1,Potency,[2],inactive
COc1ccc(S(=O)(=O)NCC(c2ccc(N(C)C)cc2)N2CCOCC2)cc1 (stereo not drawn),Potency,[2],inactive
O=C1COCCN1C1CCN(S(=O)(=O)c2cccc(C(F)(F)F)c2)CC1,Potency,[2],inactive
CN(CC(=O)Nc1ccc(OC(F)(F)F)cc1)S(=O)(=O)c1ccc2c(c1)CCC(=O)N2,Potency,[2],inactive
Cc1ccc(-n2c(SCc3ccccc3C)nc3[nH]ncc3c2=O)cc1C,Potency,[2],inactive
Nc1c(-c2ccncc2)cc[nH]c1=O,Potency,[3],inactive
CC(=O)[C@]1(N)Cc2c(O)c3c(c(O)c2[C@@H](O[C@H]2C[C@H](O)[C@H](O)CO2)C1)C(=O)c1ccccc1C3=O,viability,[6],106%
same,Potency,[7],8.33 µM (active)
O=C(NOCCO)c1cc(CN2OCCCC2=O)c(F)c(F)c1Nc1ccc(I)cc1F,viability,[6],70.8%
Cc1ncsc1-c1ccc([C@H](C)NC(=O)[C@@H]2C[C@@H](O)CN2C(=O)[C@@H](NC(=O)COCCCOCCNC(=O)C[C@@H]2N=C(c3ccc(Cl)cc3)c3c(sc(C)c3C)-n3c(C)nnc32)C(C)(C)C)cc1,Potency,[6],3.72 µM (active)
same,Potency,[7],0.0093 µM (active)
same,Potency,[8],0.0047 µM (active)
same,Potency,[9],0.0295 µM (active)
same,Potency,[10],0.0833 µM (active)
Cc1[nH]c(/C=C2\C(=O)Nc3ccccc32)c(C)c1CCC(=O)O,viability,[6],83.1%
same,Potency,[7],20.9 µM (active)
same,Potency,[8],13.2 µM (active)
CN(CCO)C1CCN(c2ccc(Nc3ncc4c5ccnc(F)c5n(C5CCCC5)c4n3)nc2)CC1,Potency,[6],2.04 µM (active)
same,Potency,[7],0.182 µM (active)
same,Potency,[8],0.129 µM (active)
same,Potency,[9],1.82 µM (active)
COc1nc(N)nc2c1ncn2C1OC(CO)C(O)C1O (stereo not drawn),viability,[6],114%
same,Potency,[7],inactive
same,Potency,[8],inactive
N#C/C(=C\c1ccc(O)c(O)c1)C(=O)NCc1ccccc1,Potency,[6],14.8 µM (active)
same,Potency,[7],5.9 µM (active)
CC1(C)C(N(O)C(=O)Nc2ccc(Cl)cc2)N(c2ccc(Cl)cc2)C(=O)N1CC(=O)N/N=C/C=C/c1ccc([N+](=O)[O-])o1 (stereo not drawn),Potency,[6],20.9 µM (active)
same,Potency,[7],3.32 µM (active)
same,Potency,[8],4.68 µM (active)
same,Potency,[9],13.2 µM (active)
CCOC(=O)C1=CCCCC1S(=O)(=O)Nc1ccc(F)cc1Cl (stereo not drawn),Potency,[6],20.9 µM (active)
O=S1(=O)N=C(Oc2ccc(Br)cc2)c2ccccc21,Potency,[3],inactive
same,Potency,[4],12.7 µM (active)
Cc1cc(C(=O)NOCCO)c(Nc2ccc(I)cc2F)n(C)c1=O,viability,[6],96.3%
same,Potency,[7],0.0059 µM (active)
same,Potency,[8],0.0295 µM (active)
same,Potency,[9],0.0468 µM (active)
CN1CCN(c2ccc(Nc3ncc4cc(C#N)c(=O)n(C5CCCC5)c4n3)cc2)CC1,Potency,[6],1.18 µM (active)
same,Potency,[7],0.105 µM (active)
same,Potency,[8],0.186 µM (active)
COc1ccc(-c2cc(C(O)C3CCCCN3)c3ccccc3n2)cc1 (stereo not drawn),Potency,[3],inactive
same,Potency,[6],14.8 µM (active)
same,Potency,[7],20.9 µM (active)
same,Potency,[8],2.95 µM (active)
same,Potency,[9],13.2 µM (active)
same,Potency,[10],9.34 µM (active)
same,Potency,[11],14.8 µM (active)
same,Potency,[12],11.8 µM (active)
COc1ccc(Oc2cc(NCCC(F)(F)F)c3ncc(-c4ccc(C(=O)NC5CC5)c(C)c4)n3n2)c(F)c1F,viability,[6],80.2%
same,Potency,[7],0.0235 µM (active)
same,Potency,[8],0.0661 µM (active)
same,Potency,[9],0.417 µM (active)
CN(C)c1ccc(-c2nc3ncc(Cl)c(N4CCN(CC(=O)Nc5nccs5)CC4)c3[nH]2)cc1,Potency,[3],inactive
same,viability,[6],105%
same,Potency,[8],0.723 µM (active)
C[C@H]1CC2[C@@H]3CCC4=CC(=O)C=C[C@]4(C)[C@@]3(F)[C@@H](O)C[C@]2(C)[C@@]1(O)C(=O)CO (stereo partly drawn),viability,[6],115%
same,Potency,[7],inactive
same,Potency,[8],inactive
same,Potency,[9],inactive
Nc1nccn2c(C3CCC(C(=O)O)CC3)nc(-c3cc4cccc(Cl)c4[nH]3)c12 (stereo not drawn),Potency,[3],inactive
same,Potency,[7],4.68 µM (active)
same,Potency,[8],2.35 µM (active)
same,Potency,[9],1.48 µM (active)
same,Potency,[10],1.05 µM (active)
C[C@H](O)[C@@H]1C(=O)N2C(C(=O)O)=C(S[C@@H]3CN[C@H](CNS(N)(=O)=O)C3)[C@@H](C)[C@@H]12,Potency,[3],inactive
same,viability,[6],118%
same,Potency,[7],inactive
same,Potency,[9],inactive
same,Potency,[10],inactive
same,Potency,[11],inactive
same,Potency,[12],inactive
O=C1c2ccccc2NC(c2ccc(-c3cccc(Cl)c3)o2)N1O (stereo not drawn),Potency,[3],inactive
same,Potency,[4],22.5 µM (active)
Cn1nccc1Nc1nccc(-c2cc3c(s2)C(C)(C)N(CCN2CCOCC2)C3=O)n1,viability,[6],105%
same,Potency,[7],1.32 µM (active)
same,Potency,[8],4.17 µM (active)
CCC(=O)O[C@]1(C(=O)CO)CC[C@H]2[C@@H]3CCC4=CC(=O)CC[C@]4(C)[C@H]3CC[C@@]21C,viability,[6],101%
same,Potency,[7],inactive
same,Potency,[8],inactive
